Bioassay records from PubChem.
This is a sample that favours compounds with a hit; in the whole collection about 5% have one here.
EBI2 antag: EBI2 receptor antagonists, beta-arrestin recruitment, primary screen, cell-based, luminescence, 7a,25-OHC stimulation, uHTS | 360,000 compounds, 0.81% hits | 7a,25-OHC stimulated | inhibition, % at 5 µM; in the data active = inhibition above about 38%;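 also: enzyme fragment complementation signal reports receptor beta-arrestin coupling in cells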
Target sequence (P32249 whole entry, looked up, the tested form may be a part): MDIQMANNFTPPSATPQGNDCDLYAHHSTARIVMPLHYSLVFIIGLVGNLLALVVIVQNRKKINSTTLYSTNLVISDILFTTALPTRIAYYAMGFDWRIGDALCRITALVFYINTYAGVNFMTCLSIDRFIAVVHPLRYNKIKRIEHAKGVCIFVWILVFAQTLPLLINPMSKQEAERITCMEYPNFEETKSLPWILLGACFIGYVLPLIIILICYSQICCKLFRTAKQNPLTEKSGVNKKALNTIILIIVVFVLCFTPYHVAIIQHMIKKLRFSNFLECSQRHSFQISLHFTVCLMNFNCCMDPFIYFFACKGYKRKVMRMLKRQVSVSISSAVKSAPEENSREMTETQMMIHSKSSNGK
SENP7 inh: SENP7 protease inhibitors, primary screen, biochemical, luminescence, uHTS; inhibition, % at 5 µM; AID 434973, 2010; recombinant SENP7, Z-RLRGG-aminoluciferin luminescence, 40 min; Sentrin-specific protease 7 (Homo sapiens), Q9BQF6; 330,000 compounds, 1.5% hits;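 active = inhibition above about 50% at the single test dose, limit read from the data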
SENP8 block-1: SENP8 protease inhibitors, primary screen, biochemical, luminescence | Sentrin-specific protease 8 (Homo sapiens), Q96LD8 | purified SENP8, Z-RLRGG-aminoluciferin cleavage | inhibition, % at 10 µM | 330,000 compounds, 1.2% hits | AID 2540, 2010; in the data active = inhibition above about 50%
SENP8 block-2: human SENP8 protease inhibitors, primary screen, biochemical, fluorescence, Nedd8 protein substrate, uHTS; Sentrin-specific protease 8 (Homo sapiens), Q96LD8; recombinant SENP8; inhibition, % at 20 µM; 360,000 compounds, 0.64% hits; AID 602440, 2012; in the data active = inhibition mostly above about 40%, no sharp cut-off; inactive = mostly below about 27%
AHR act: AHR activators, primary screen, cell-based, luminescence, luciferase reporter, human; Aryl hydrocarbon receptor (Homo sapiens), P35869; AHR-responsive luciferase reporter cells; activation, % at 5 µM; 320,000 compounds, 2.5% hits; AID 2796, 2010; in the data active = activation above about 47%
SENP6 block: SENP6 protease inhibitors, primary screen, biochemical, luminescence, uHTS; Recombinant SENP6 catalytic domain, aminoluciferin luminescence; inhibition, % at 10 µM; AID 2599, 2010; 330,000 compounds, 1.8% hits; Sentrin-specific protease 6 (Homo sapiens), Q9GZR1;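 active = inhibition above about 50% at the single tested dose, limit read from the data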
EBI2 antag conf: EBI2 antagonist hit retest, beta-arrestin, confirmation, cell-based, single concentration, luminescence, 7a,25-OHC stimulation; 7a,25-OHC antagonism; 2,400 compounds, 29% hits; shares compounds with EBI2 antag; inhibition, % at 5 µM;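 active = inhibition of at least 50%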
EBI2 agonist: EBI2 agonist activity of antagonist hits, confirmation, counter-screen for EBI2 antagonist project, cell-based, single concentration, agonist mode, luminescence; shares compounds with EBI2 antag; EBI2-expressing cells, 60 min; 0% vehicle, 100% 7α,25-dihydroxycholesterol control; activation, % at 5 µM; 2,400 tested, under 10 active; AID 652000, 2013;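 active = activation of at least 50%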
bGal cs: E. coli beta-galactosidase enzyme inhibition, confirmation, counter-screen for EBI2 antagonist project, biochemical, luminescence, single concentration; shares compounds with EBI2 antag; purified beta-galactosidase, luminescent Galacton Star, 15 min; inhibition, % at 5 µM; 2,400 compounds, 1% hits;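 active = replicate-average signal at least 3 plate SD below neutral wells, shown as high inhibition, flagging enzyme-inhibiting false positives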;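 also: higher means stronger loss of beta-gal luminescence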
A number is an active result; . = inactive; / = no result given.

SMILES	EBI2 antag	SENP7 inh	SENP8 block-1	SENP8 block-2	AHR act	SENP6 block	EBI2 antag conf	EBI2 agonist	bGal cs
O=C(OCC(=O)N1CCCc2ccccc21)c1cnc(Cl)c(Cl)c1	43	.	.	.	.	.	.	.	.
Cc1cccc(CCN2CCN=C2Nc2ccccc2)c1	.	.	.	.	.	.	/	/	/
COc1ccc(C2CC(C)(c3ccc(OC)cc3OC)Nc3ccccc3N2)c(OC)c1 (stereo unspecified)	.	.	.	.	.	.	/	/	/
O=c1ccc2nc3ccccc3sc-2c1	.	/	/	.	/	/	/	/	/
CCN(CC)S(=O)(=O)c1ccc(Cl)c(C(=O)OCC(=O)c2c(N)n(C)c(=O)n(C)c2=O)c1	.	.	.	.	.	.	/	/	/
COc1ccc(N2CCN(C(=O)COc3ccc(Cl)cc3Cl)CC2)cc1	51	.	.	.	.	.	.	.	.
O=C(/C=C/c1ccc(OCCCF)cc1)NCc1ccc(Cl)cc1	50	.	.	.	.	.	.	.	.
NS(=O)(=O)c1ccc(CCNC(=O)c2cc3ccccc3s2)cc1	.	.	.	.	.	.	/	/	/
CC(=O)Nc1ccc(Nc2cc(C)nc3c(-c4ccc(Cl)cc4)cnn23)cc1	53	.	.	.	.	.	.	.	.
O=C(CNC(=O)c1ccco1)NNC(=O)c1n[nH]c(=O)c2ccccc12	.	.	.	.	.	.	/	/	/
CCCCNc1nc2cccnc2s1	.	.	.	.	.	.	/	/	/
Nc1[nH]c(C(=O)c2ccccc2)c(-c2ccccc2C(F)(F)F)c1C(=O)c1cccs1	45	/	/	.	/	/	.	.	.
O=C(COc1ccc2ccccc2c1Br)N1CCN(c2ccccn2)CC1	52	.	.	.	.	.	.	.	.
O=C(Nc1ccnc(-c2cccnc2)n1)c1ccc(Cl)c(Cl)c1	46	.	.	.	.	.	.	.	.
CC(C)Cc1csc(NC(=O)c2ccccc2Cl)c1C(=O)O	.	.	.	.	.	.	/	/	/
O=C(CSc1ccc2ccccc2n1)N1CCC(c2noc3ccc(F)cc23)CC1	38	.	.	.	.	.	.	.	.
COC(=O)[C@]12CCCCC=C1N(Cc1cccc3ccccc13)C(=O)[C@H](CC(=O)NCCCCc1ccccc1)C2	47	/	/	.	/	/	.	.	.
Cc1cc(OCC(=O)N2CCN(c3ccccn3)CC2)c(C)cc1Br	53	.	.	.	54	.	.	.	.
CN(C)c1ccc(NC(=O)c2sc(SCC(=O)Nc3nccs3)nc2N)cc1	52	.	.	.	78	.	.	.	.
COc1ccc(OC)c2sc(N3CCN(C(=O)c4ccc5ncsc5c4)CC3)nc12	54	.	.	.	.	.	.	.	.
COc1ccc(N2CC(C(=O)Nc3ccc(S(=O)(=O)N4CCCCC4)cc3)CC2=O)cc1 (stereo unspecified)	75	.	.	.	.	.	56	.	.
COC(=O)c1ccc(-n2cc(-c3ccc(OC)cc3)[nH]c2=S)cc1	74	/	/	.	.	/	60	.	.
